Inconclusive results are not listed. Entries that show only a call come without a potency. Values without a mark were called inactive. Active and inactive are the calls of the source. The call rests on the fitted dose curve; in most records, active means well fitted curve in the direction sought with a large enough effect; inconclusive means small, poorly fitted or top-dose-only effect, or another doubt; inactive means no such curve, though single readings can be large; an effect the other way counts as inactive or inconclusive.
Tests used:
[1] = molecular target: Cellular tumor antigen p53 (Homo sapiens) (UniProt P04637); assay: Primary qHTS for small molecule compounds that upregulate eGFP-tagged delta133p53alpha (in N-terminal) cells. (AID 2060322); settings: NCI-H358 eGFP-delta133p53alpha fluorescence, 24 h; activation: stronger effect = higher value; further: nearly all actives have a fitted effect of over 75% in size; further: potency means the concentration at half of the fitted maximal effect;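 on activation: cells pre-induced with doxycycline then dosed without doxycycline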
Cellular tumor antigen p53 (Homo sapiens), sequence (P04637 whole entry, looked up): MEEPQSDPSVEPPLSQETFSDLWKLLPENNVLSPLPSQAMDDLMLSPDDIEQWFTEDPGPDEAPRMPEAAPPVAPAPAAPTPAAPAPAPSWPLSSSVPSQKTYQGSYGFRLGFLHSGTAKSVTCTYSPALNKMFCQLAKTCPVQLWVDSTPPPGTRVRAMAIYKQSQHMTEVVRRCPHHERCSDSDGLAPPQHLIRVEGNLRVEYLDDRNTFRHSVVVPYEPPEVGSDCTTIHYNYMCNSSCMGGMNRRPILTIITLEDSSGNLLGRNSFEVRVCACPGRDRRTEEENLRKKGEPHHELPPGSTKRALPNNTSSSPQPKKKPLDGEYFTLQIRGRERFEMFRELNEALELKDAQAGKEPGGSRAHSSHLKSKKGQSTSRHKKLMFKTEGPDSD
Procedure, shortened: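 NCI-H358 cells pre-induced 24 h with 10 ng/ml doxycycline for eGFP-delta133p53alpha, plated dox-free and exposed 24 h at 37C to titrated compounds. Fixed, Hoechst-stained; gated GFP peak intensity by laser scanning cytometry, normalized to DMSO (0%) and 57.5 uM 5-azacytidine (100%).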

[2] = molecular target: Aldehyde dehydrogenase, mitochondrial (Homo sapiens) (UniProt P05091); assay: qHTS for Inhibitors of the Aldehyde Dehydrogenase Family (ALDH2) Primary screen (AID 2061308); settings: ALDH2 enzyme inhibition qHTS, 1536-well; series mostly up to 56 µM; further: nearly all actives have a fitted effect of over 55% in size
[3] = molecular target: Retinaldehyde dehydrogenase 3 (Homo sapiens) (UniProt P47895); assay: qHTS for Inhibitors of the Aldehyde Dehydrogenase Family (ALDH1A3) Primary screen (AID 2061315); settings: ALDH inhibition qHTS; series mostly up to 56 µM

SMILES	activation [1] [%]	Potency [2]	Potency [3]	Potency [1]	activity change, negative = inhibition [2]	activity change, negative = inhibition [3]
CC1(C)OC(=O)C=C[C@@]2(C)C1CC(=O)[C@]1(C)C2CC[C@@]2(C)[C@H](c3ccoc3)OC(=O)[C@H]3O[C@]321 (some centres undefined)	-19.1	inactive	inactive	–	–	–
CC1=C(CO)CC(C(C)C2CCC3C4CC=C5CC(OC6OC(COC7OC(CO)C(O)C(O)C7O)C(O)C(O)C6O)CC(O)C5(C)C4CCC23C)OC1=O (centres undefined)	3.05	inactive	inactive	–	–	–
C[C@H]1CC[C@H]2[C@@H](C=C[C@@](C)(O)[C@]2(C)C(=O)CCO)C1	-9.16	inactive	inactive	–	–	–
COc1c(C)c(OCC=C(C)C)cc2c1C(=O)NC2=O	-12.2	inactive	inactive	–	–	–
COc1cc(/C=C/C(=O)OC[C@H]2O[C@@](CO)(O[C@H]3O[C@H](CO)[C@@H](O)[C@H](O)[C@H]3O)[C@@H](OC(=O)/C=C/c3ccc(O)c(OC)c3)[C@@H]2O)ccc1O	-3.82	inactive	inactive	–	–	–
CN1c2ccccc2C(=O)N2CCC3c4ccccc4NC3C21 (centres undefined)	–	inactive	inactive	1.66 µM (active)	–	–
CC(C)(OC1OC(CO)C(O)C(O)C1O)C1CCC(O)(CO)C2CC(O)C(C)(O)C2C1 (centres undefined)	-19.6	inactive	inactive	–	–	–
COc1ccc(C(O)C(C)OC2OC(CO)C(O)C(O)C2O)cc1 (centres undefined)	-7.63	inactive	inactive	–	–	–
C[C@@H]1O[C@@H](O[C@H]2[C@H](O[C@H]3[C@H](O[C@H]4CC[C@@]5(C)C(CC[C@]6(C)C5CC=C5[C@@H]7CC(C)(C)C[C@@H](O)[C@]7(C)CC[C@]56C)C4(C)C)O[C@H](C(=O)O)[C@@H](O)[C@@H]3O)O[C@H](C(=O)O)[C@H](O)[C@@H]2O)[C@H](O)[C@H](O)[C@H]1O (some centres undefined)	-16.8	inactive	inactive	–	–	–
O=C1C=CC2OC(c3ccccc3)C(O)C2O1 (centres undefined)	–	inactive	inactive	30.1 µM (active)	–	–
CC12CCC(C(OC3OC(COC4OCC(O)(CO)C4O)C(O)C(O)C3O)C1)C(C)(C)O2 (centres undefined)	-13.4	inactive	inactive	–	–	–
CC1(CCC(=O)O)C(=O)C=CC23CC4CC(OC4(C)C2O)C13 (centres undefined)	6.87	inactive	inactive	–	–	–
COc1ccc(/C=C\C(=O)O)c(O[C@@H]2O[C@H](CO)[C@@H](O)[C@H](O)[C@H]2O)c1	-7.63	inactive	inactive	–	–	–
CCOC(=O)c1ccc(OCCN2C[C@H](O)[C@@H](O)[C@H](O)[C@H]2CO)cc1	-6.33	inactive	inactive	–	–	–
C=CC1(C)CC(OC(=O)C(=C)C(O)COC(C)=O)C(C(=C)C(=O)OC)C(O)C1C(=C)CO (centres undefined)	-2.29	inactive	inactive	–	–	–
CC1(C)C(=O)N2c3ccccc3[C@]3(CC(n4cnc5ccccc5c4=O)C(=O)O3)[C@H]2N1O (some centres undefined)	1.53	inactive	inactive	–	–	–
Cc1cc(Cn2cnc3c2CC(C(=O)O)N(C(=O)C(c2ccccc2)c2ccccc2)C3)ccc1N(C)C (centres undefined)	-7.64	inactive	inactive	–	–	–
O=C1COC2(CCN(S(=O)(=O)c3ccc(-c4ccc5cccnc5c4)cc3)CC2)CN1C1CC1	-15.7	inactive	inactive	–	–	–
O=c1[nH]c2ccc(C#CCN3CCC(Cc4ccccc4)CC3)cc2[nH]1	-3.57	inactive	inactive	–	–	–
COc1ccc(CNC(=O)c2sc3nc(C)cc(C)c3c2N)cc1	-8.11	inactive	inactive	–	–	–
C[C@@H]1O[C@@H](O[C@H]2[C@H](OC(=O)[C@]34CCC(C)(C)C[C@H]3C3=CCC5[C@@]6(C)C[C@H](O)[C@H](O[C@@H]7O[C@H](CO)[C@@H](O[C@H]8OC[C@](O)(CO)[C@H]8O)[C@H](O)[C@H]7O)[C@@](C)(CO)C6[C@H](O)C[C@@]5(C)[C@]3(C)C[C@H]4O)OC[C@H](O)[C@@H]2O)[C@H](O)[C@H](O)[C@H]1O[C@@H]1OC[C@@H](O)[C@H](O[C@@H]2OC[C@](O)(CO)[C@H]2O)[C@H]1O (some centres undefined)	-17.6	–	–	–	8.6% [at 11.2 µM]	-7.49% [at 11.2 µM]
CC(=O)c1c(C)cc(O)cc1O[C@@H]1O[C@H](CO)[C@@H](O)[C@H](O)[C@H]1O	-17.6	inactive	inactive	–	–	–
C=C1CC2C3(C)C(O)CC(=O)C(C)(C)C3C(OC(C)=O)C(OC(C)=O)C2(C)C2C(=O)OC(C)(C(=O)OC)C(=O)C12C (centres undefined)	-16.8	inactive	inactive	–	–	–
